Data from PubChem BioAssay (EPA / NIEHS).
Records with an inconclusive call do not appear. Some compounds were tested as several samples or in several runs, with calls that do not always agree. Activity calls are given as the source filed them. The calls were made as follows: active = hit-call score of the fitted dose curve at least 0.9, where 1 is the maximum; inconclusive = response in the unintended direction; inactive = score below 0.9.

What was measured:
[1] = biological target: rat Mineralocorticoid Receptor (MR), Nr3c2 (gene 25672) (UniProt P22199); experiment: NVS_NR_rMR: NovaScreen (NVS) Nuclear Receptor Binding Assay for rat Mineralocorticoid Receptor (MR) (AID 2283355)
In short: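 Single-concentration duplicate screen (25 uM) of radioligand binding in adrenalectomized rat brain supernatant; scintillation detection 24 h after dosing. Positive and negative controls ran on each plate, and confirmed actives went to concentration-response.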

[2] = biological target: human Peroxisome Proliferator-activated Receptor alpha (PPARa), PPARA (gene 5465) (UniProt Q07869); experiment: NVS_NR_hPPARa: NovaScreen (NVS) Nuclear Receptor Binding Assay for human Peroxisome Proliferator-activated Receptor alpha (PPARa) (AID 2283359);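 also: activity means loss of TR-FRET signal versus DMSO baseline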
Chain of human Peroxisome Proliferator-activated Receptor alpha (PPARa), PPARA (gene 5465) (Q07869 whole entry, looked up): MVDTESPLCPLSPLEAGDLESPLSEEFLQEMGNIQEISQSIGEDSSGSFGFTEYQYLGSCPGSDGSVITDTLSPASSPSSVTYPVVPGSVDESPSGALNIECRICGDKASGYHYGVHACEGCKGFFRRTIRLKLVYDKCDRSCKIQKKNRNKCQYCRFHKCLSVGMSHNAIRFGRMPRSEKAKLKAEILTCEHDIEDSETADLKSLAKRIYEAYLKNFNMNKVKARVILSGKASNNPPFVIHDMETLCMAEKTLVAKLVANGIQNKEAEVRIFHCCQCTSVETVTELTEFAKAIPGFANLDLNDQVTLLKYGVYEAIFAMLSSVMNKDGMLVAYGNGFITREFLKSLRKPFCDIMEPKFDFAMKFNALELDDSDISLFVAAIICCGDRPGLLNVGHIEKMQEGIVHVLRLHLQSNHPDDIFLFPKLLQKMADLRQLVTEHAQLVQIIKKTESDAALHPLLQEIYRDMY
In short: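 One-hour incubation, cell-free extracted protein, TR-FRET binding readout; signal loss vs DMSO scored. Screen: 25 uM duplicates, confirmatory dose series for actives.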

[3] = biological target: Retinoic acid receptor alpha (Homo sapiens) (UniProt P10276); experiment: NVS_NR_hRARa_Agonist: NovaScreen (NVS) Nuclear Receptor Binding Assay for human Retinoic Acid Alpha Receptor Agonism (RAR) (AID 2283361)
Chain of Retinoic acid receptor alpha (Homo sapiens) (P10276 whole entry, looked up): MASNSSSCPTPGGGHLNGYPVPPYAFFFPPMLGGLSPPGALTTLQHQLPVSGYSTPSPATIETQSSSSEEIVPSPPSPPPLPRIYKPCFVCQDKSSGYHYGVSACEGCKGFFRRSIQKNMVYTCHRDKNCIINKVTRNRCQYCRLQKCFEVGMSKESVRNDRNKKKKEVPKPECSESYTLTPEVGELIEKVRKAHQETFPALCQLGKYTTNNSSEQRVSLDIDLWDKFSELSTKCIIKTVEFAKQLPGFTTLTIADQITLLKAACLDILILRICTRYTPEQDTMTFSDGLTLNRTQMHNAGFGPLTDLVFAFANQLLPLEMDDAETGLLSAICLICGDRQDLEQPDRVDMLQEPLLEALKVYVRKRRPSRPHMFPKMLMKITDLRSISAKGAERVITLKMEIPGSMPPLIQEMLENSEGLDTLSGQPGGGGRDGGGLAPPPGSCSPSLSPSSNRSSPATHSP
In short: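 Compounds screened at 25 uM, duplicate, then in concentration series if active. Detection: TR-FRET gain of signal versus DMSO after 2 h with cell-free extracted RARα.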

[4] = biological target: rat Androgen Receptor (AR), Ar (gene 24208) (UniProt P15207); experiment: NVS_NR_rAR: NovaScreen (NVS) Nuclear Receptor Binding Assay for rat Androgen Receptor (AR) (AID 2283366)
In short: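 Actives from a duplicate single-concentration (25 uM) primary run went on to concentration series. Displacement of radioligand was counted by filtration and scintillation, 18 h post-dose, using prostate extracts from testosterone-pretreated rats, with DMSO as baseline.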

[5] = biological target: human Dopamine Transporter (DAT), SLC6A3 (gene 6531) (UniProt Q01959); experiment: NVS_TR_hDAT: NovaScreen (NVS) Transporter Assay for human Dopamine Transporter (DAT) (AID 2283374);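 also: activity means loss of bound radioligand signal relative to DMSO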
Chain of human Dopamine Transporter (DAT), SLC6A3 (gene 6531) (Q01959 whole entry, looked up): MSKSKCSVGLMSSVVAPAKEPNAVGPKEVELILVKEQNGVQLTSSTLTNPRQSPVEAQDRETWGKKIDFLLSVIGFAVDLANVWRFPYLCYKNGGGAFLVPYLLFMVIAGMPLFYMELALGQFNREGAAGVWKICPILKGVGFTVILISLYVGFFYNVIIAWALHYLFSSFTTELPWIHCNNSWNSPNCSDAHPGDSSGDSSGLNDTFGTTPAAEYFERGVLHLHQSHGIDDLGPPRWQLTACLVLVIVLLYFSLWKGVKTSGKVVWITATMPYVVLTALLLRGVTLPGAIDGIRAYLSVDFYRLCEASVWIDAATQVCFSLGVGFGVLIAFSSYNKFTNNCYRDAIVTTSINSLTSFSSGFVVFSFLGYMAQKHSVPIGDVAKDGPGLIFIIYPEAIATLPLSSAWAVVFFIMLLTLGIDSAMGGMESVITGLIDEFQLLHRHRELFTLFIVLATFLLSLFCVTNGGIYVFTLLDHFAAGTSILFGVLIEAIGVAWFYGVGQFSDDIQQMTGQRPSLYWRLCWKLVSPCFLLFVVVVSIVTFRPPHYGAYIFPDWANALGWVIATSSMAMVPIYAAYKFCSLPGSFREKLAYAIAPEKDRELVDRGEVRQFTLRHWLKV
In short: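 Extracted human SLC6A3 protein incubated 1 h with radioligand and test chemical; bound fraction separated on filters and counted. Single 25 uM duplicate screen preceded concentration-response follow-up; positive and negative controls on every plate.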

[6] = biological target: Estrogen receptor (Homo sapiens) (UniProt P03372); experiment: OT_ER_ERaERa_0480: Odyssey Thera (OT) 8-hour HEK293T Protein-Complementation Assay for Estrogen Receptor-alpha/-alpha Homodimer (AID 2283351);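 also: rise in fluorescence from reassembled reporter fragments on ERα LBD homodimer in nucleus or whole cell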
Chain of Estrogen receptor (Homo sapiens) (P03372 whole entry, looked up, the tested form may be a part): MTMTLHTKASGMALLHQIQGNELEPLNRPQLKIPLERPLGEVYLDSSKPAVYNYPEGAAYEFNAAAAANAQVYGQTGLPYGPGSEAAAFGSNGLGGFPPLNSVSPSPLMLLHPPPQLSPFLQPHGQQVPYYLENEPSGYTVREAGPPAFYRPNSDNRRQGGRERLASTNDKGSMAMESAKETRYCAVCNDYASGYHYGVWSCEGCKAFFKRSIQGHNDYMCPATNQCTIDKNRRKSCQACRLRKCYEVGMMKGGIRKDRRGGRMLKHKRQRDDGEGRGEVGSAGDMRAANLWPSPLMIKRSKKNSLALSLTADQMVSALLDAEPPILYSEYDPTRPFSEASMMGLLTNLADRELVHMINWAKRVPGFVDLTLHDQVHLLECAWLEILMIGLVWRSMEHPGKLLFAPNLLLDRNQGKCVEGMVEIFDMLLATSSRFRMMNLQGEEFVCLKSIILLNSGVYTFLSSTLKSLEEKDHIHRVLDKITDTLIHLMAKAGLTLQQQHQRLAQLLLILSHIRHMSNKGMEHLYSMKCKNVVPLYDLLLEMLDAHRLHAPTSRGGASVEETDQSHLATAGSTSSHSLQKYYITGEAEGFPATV
In short: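 HEK293T cells stably expressing a PCA pair of ER alpha LBD (residues 310-547) were dosed for 8 hours. The gain in fluorescence intensity, nuclear for agonists and whole-cell for antagonists, was measured by laser scanning cytometry against DMSO vehicle.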

[7] = biological target: T1, Estrogen receptor (Homo sapiens) + Estrogen receptor beta (Homo sapiens) (UniProt P03372+Q92731); experiment: OT_ER_ERaERb_0480: Odyssey Thera (OT) 8-hour HEK293T Protein-Complementation Assay for Estrogen Receptor-alpha/-beta Heterodimer (AID 2283352)
T1 sequence (P03372 whole entry, looked up, the tested form may be a part): as above
T1 sequence (Q92731 whole entry, looked up, the tested form may be a part): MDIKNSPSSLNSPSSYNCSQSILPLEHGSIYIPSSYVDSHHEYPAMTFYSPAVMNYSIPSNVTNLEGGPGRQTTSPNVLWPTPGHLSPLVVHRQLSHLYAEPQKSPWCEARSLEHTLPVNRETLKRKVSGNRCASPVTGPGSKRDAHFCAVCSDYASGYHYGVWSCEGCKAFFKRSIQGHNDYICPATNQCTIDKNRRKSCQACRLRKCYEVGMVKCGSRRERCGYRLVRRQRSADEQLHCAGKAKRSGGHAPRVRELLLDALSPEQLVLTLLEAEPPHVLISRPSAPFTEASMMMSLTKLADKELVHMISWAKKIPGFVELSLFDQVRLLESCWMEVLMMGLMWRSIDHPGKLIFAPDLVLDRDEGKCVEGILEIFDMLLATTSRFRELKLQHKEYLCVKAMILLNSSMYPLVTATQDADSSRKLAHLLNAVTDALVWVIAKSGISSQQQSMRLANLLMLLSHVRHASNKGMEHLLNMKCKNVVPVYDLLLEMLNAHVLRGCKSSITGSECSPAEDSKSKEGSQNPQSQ
In short: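 HEK293T cells expressing ER-alpha/ER-beta LBD fusions to complementary reporter fragments were dosed with compound for 8 hours. Heterodimer formation was read as increased nuclear (agonist) or nuclear plus cytoplasmic (antagonist) mean fluorescence intensity versus DMSO vehicle.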

[8] = biological target: T1, Estrogen receptor (Homo sapiens) + Estrogen receptor beta (Homo sapiens); experiment: OT_ER_ERaERb_1440: Odyssey Thera (OT) 24-hour HEK293T Protein-Complementation Assay for Estrogen Receptor-alpha/-beta Homodimer (AID 2283356);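 also: heteromer of ER alpha and ER beta binding domains; hits raise reporter fluorescence and both agonists and antagonists give an increase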
In short: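 HEK293T cells stably expressing a PCA pair of ERα LBD (aa 310-547) and ERβ LBD (aa 263-489) were dosed for 24 h. Fluorescence intensity increase versus DMSO vehicle was fitted as gain-of-signal.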

[9] = biological target: Estrogen receptor beta (Homo sapiens) (UniProt Q92731); experiment: OT_ER_ERbERb_0480: Odyssey Thera (OT) 8-hour HEK293T Protein-Complementation Assay for Estrogen Receptor-beta/-beta Homodimer (AID 2283357);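 also: active means signal gain over DMSO baseline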
Chain of Estrogen receptor beta (Homo sapiens) (Q92731 whole entry, looked up, the tested form may be a part): as above
In short: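 Fluorescence gain from complemented reporter fragments on ER-beta LBD homodimer in HEK293T was quantified against DMSO controls after 8 h treatment, fixation in 4% formaldehyde and Draq5 staining.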

[10] = biological target: Glucocorticoid receptor (Homo sapiens) (UniProt P04150); experiment: NVS_NR_hGR: NovaScreen (NVS) Nuclear Receptor Binding Assay for human Glucocorticoid Receptor (GR) (AID 2283363);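 as to AC50: activity is loss of specific radioligand binding signal relative to DMSO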
Chain of Glucocorticoid receptor (Homo sapiens) (P04150 whole entry, looked up): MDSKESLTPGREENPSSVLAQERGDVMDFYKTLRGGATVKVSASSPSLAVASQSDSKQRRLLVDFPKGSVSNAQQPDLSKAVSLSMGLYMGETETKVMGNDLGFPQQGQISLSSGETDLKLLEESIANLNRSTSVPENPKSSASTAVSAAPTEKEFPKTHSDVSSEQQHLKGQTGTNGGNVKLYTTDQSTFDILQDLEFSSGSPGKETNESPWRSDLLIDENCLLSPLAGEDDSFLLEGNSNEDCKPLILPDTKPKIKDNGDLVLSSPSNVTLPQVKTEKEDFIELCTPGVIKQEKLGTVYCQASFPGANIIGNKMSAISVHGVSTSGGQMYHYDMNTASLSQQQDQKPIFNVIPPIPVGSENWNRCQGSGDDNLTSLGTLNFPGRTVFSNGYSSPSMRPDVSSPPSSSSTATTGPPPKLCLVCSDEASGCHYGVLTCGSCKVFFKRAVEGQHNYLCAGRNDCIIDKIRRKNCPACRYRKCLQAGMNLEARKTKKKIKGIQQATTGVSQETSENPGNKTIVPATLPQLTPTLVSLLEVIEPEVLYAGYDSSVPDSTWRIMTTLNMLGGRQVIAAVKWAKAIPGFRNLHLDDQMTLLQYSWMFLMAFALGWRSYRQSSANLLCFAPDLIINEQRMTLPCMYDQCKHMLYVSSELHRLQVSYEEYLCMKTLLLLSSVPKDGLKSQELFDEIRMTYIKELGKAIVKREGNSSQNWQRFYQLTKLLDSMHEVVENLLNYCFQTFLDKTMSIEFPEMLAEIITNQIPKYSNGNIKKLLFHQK
In short: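 Single-readout cell-free binding: radioligand plus extracted receptor, 16-hour dosing, filter radiodetection; 25 uM duplicate primary, concentration series secondary.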

[11] = biological target: PGR (gene 5241) (UniProt P06401); experiment: NVS_NR_hPR: NovaScreen (NVS) Nuclear Receptor Binding Assay for human Progestron Receptor (PR) (AID 2283360);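 also: active means loss of bound radioligand signal versus DMSO baseline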
In short: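 Competitive displacement of a labelled radioligand from T47D-derived receptor protein is measured in a cell-free format. Initial testing uses 25 uM in duplicate, with positive and negative controls on every plate.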

[12] = biological target: Nuclear receptor subfamily 1 group I member 2 (Homo sapiens) (UniProt O75469); experiment: NVS_NR_hPXR: NovaScreen (NVS) Nuclear Receptor Binding Assay for human Pregnane X Receptor (PXR) (AID 2283365);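 also: a drop in FRET signal versus DMSO baseline means the compound binds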
Chain of Nuclear receptor subfamily 1 group I member 2 (Homo sapiens) (O75469 whole entry, looked up): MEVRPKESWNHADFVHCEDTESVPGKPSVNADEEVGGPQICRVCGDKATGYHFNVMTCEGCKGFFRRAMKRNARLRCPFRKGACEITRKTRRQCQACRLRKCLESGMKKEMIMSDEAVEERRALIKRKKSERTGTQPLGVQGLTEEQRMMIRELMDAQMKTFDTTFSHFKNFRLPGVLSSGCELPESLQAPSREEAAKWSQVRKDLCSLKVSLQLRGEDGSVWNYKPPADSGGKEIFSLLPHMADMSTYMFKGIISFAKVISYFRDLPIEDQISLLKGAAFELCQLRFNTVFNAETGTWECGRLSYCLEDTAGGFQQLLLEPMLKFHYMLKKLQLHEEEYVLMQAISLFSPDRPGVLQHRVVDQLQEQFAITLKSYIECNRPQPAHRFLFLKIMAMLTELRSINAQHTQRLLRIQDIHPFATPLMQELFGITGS
In short: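 Cell-free binding assay with extracted human PXR protein, read by TR-FRET 2 h after dosing; loss of signal relative to DMSO baseline indicates binding. Primary screen at 25 uM in duplicate, actives retested in concentration series.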

[13] = biological target: rat Serotonin Transporter (SERT), Slc6a4 (gene 25553) (UniProt P31652); experiment: NVS_TR_rSERT: NovaScreen (NVS) Transporter Assay for rat Serotonin Transporter (SERT) (AID 2283375)
In short: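 Rat forebrain membranes were incubated with test chemical for 1 hour; radioligand binding to SERT was measured by filter-based scintillation counting. Primary screen ran in duplicate at 25 uM, with actives followed up in concentration series; DMSO served as negative control.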

[14] = biological target: human Norepinephrine Transporter (NET), SLC6A2 (gene 6530) (UniProt P23975); experiment: NVS_TR_hNET: NovaScreen (NVS) Transporter Assay for human Norepinephrine Transporter (NET) (AID 2283377);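 also: cell-free membrane protein extracted from CHO cells expressing human NET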
In short: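 In this cell-free binding screen, chemicals at 25 uM (duplicate) compete with a radioligand for CHO-derived human NET over 1 hour, with filter-based radiodetection.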

[15] = biological target: Androgen Receptor/SRC-1 Co-activator, AR (gene 367) (UniProt P10275); experiment: OT_AR_ARSRC1_0960: Odyssey Thera (OT) 16-hour HEK293T Protein-Complementation Assay for Androgen Receptor/SRC-1 Co-activator (AID 2283353);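 also: actives raise the signal above DMSO so potency reflects increased AR and SRC-1 complex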
Chain of Androgen Receptor/SRC-1 Co-activator, AR (gene 367) (P10275 whole entry, looked up, the tested form may be a part): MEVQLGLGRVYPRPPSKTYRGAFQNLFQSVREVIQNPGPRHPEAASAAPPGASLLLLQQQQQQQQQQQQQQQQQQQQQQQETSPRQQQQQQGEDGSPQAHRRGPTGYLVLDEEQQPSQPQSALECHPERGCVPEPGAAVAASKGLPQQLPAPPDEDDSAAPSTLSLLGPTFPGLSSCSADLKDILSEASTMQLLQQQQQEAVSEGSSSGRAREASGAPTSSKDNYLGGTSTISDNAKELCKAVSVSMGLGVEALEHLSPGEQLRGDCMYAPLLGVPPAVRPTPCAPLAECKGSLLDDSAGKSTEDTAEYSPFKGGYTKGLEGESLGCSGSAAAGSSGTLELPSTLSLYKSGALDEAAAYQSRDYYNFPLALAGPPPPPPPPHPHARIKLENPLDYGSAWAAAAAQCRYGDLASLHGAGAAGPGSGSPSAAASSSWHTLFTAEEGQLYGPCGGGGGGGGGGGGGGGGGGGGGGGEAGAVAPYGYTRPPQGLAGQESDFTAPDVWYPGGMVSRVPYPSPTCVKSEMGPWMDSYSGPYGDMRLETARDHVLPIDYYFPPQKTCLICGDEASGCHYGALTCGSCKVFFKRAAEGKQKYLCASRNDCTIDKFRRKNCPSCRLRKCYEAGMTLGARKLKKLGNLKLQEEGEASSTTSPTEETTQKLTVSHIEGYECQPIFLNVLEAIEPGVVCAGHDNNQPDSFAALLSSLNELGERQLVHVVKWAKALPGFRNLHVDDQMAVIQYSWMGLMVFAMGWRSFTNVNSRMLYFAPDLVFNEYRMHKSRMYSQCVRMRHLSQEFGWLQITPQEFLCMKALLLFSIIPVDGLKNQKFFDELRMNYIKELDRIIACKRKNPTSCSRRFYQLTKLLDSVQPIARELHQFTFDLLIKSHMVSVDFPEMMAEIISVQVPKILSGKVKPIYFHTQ
In short: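 Endpoint is gain-of-signal N/C fluorescence ratio in the 488 nm channel versus DMSO, from at least 400 cells per image, measured 16 h post-dosing. Cells: HEK293T stably carrying split-Venus AR/SRC-1 complementation constructs.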

[16] = biological target: Androgen Receptor/SRC-1 Co-activator, AR (gene 367) (UniProt P10275); experiment: OT_AR_ARSRC1_0480: Odyssey Thera (OT) 8-hour HEK293T Protein-Complementation Assay for Androgen Receptor/SRC-1 Co-activator (AID 2283354);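 also: hits raise the complementation signal above DMSO so AC50 marks enhancers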
In short: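 After 8 h dosing, stably expressing HEK293T cells with split-Venus AR/SRC-1 fusions were imaged (488, 635nm). The 488nm N/C ratio per image gave the endpoint, analysed in the positive direction against DMSO.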

[17] = biological target: human Thyroid Receptor Alpha (TRa), THRA (gene 7067) (UniProt P10827); experiment: NVS_NR_hTRa_Antagonist: NovaScreen (NVS) Nuclear Receptor Binding Assay for human Thyroid Receptor Alpha Antagonism (TRa) (AID 2283362);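 also: activity is loss of signal relative to DMSO baseline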
In short: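 Cell-free binding assay on extracted receptor protein, read 1 h after chemical dosing by AlphaLISA chemiluminescence; loss of signal relative to DMSO baseline marks antagonism. Primary screen ran in duplicate at 25 uM, with concentration series for actives.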

[18] = biological target: Retinoic acid receptor alpha (Homo sapiens) (UniProt P10276); experiment: NVS_NR_hRAR_Antagonist: NovaScreen (NVS) Nuclear Receptor Binding Assay for human Retinoic Acid Alpha Receptor Antagonism (RAR) (AID 2283358)
In short: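 Chemicals were first tested in duplicate at 25 uM, then actives in concentration series, in a cell-free TR-FRET antagonist binding format. Measurements were taken 2 hours after dosing and loss of signal was evaluated against DMSO controls.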

Measured: AC50

Cc1ccc(C)c(OCCCC(C)(C)C(=O)O)c1
inactive: [1]

Oc1ccc(-c2ccccc2)c(Cl)c1
active: [4] 16.3 µM
inactive: [2] | [3]

COc1ccc(C(=O)c2ccccc2)c(O)c1
active: [5] 16.4 µM

CCCCCCCOC(=O)c1ccc(O)cc1
inactive: [2]
active: [6] 12.3 µM | [7] 5.32 µM | [8] 12.2 µM | [9] 2.68 µM | [10] 7.77 µM

O=C(OCc1ccccc1)c1ccc(O)cc1
active: [6] 18.9 µM | [7] 4.92 µM | [8] 33.6 µM | [9] 3.98 µM

Cc1ccc([N+](=O)[O-])cc1N
inactive: [6] | [7] | [8] | [11] | [12] | [13] | [14]

CCCC=C(C=O)CC
inactive: [6] | [8] | [9]

C=C1C[C@H]2[C@@H]3C=C(C)C4=CC(=O)CC[C@]4(C)[C@H]3CC[C@]2(C)[C@@]1(OC(C)=O)C(C)=O
inactive: [6] | [9]
active: [15] 6.25 µM | [16] 5.8 µM | [8] 16.9 µM | [10] 0.00144 µM | [12] 4.1 µM

O=C(Nc1ccccc1)c1cc(Cl)ccc1O
active: [8] 31 µM
inactive: [6] | [9] | [12]

CCCCc1ccc(Cl)cc1
inactive: [6] | [7] | [8] | [9] | [12]

Oc1ccccc1Cc1ccccc1O
inactive: [6]
active: [7] 23.4 µM | [8] 53.4 µM | [9] 31.6 µM

CN(C)Cc1cc(CN(C)C)c(O)c(CN(C)C)c1
inactive: [6] | [15] | [16]

CCCCC(CC)COC(=O)/C=C/c1ccc(OC)cc1 (centres undefined)
active: [15] 50 µM
inactive: [6] | [16]

CCCCCCOC(=O)CCCCC(=O)OCCCCCC
inactive: [6] | [7] | [8] | [9] | [5]

CCCCC(C=O)CC (centres undefined)
inactive: [6] | [7] | [8] | [9]

COc1ccc(-c2coc3cc(O)cc(O)c3c2=O)cc1
inactive: [12]
active: [6] 12.3 µM | [7] 2.91 µM | [8] 5.37 µM | [9] 2.05 µM

CC(C)c1ccc(O)c(C(C)C)c1
inactive: [6] | [7] | [8] | [9] | [17]

C[Si](C)(C)N[Si](C)(C)C
inactive: [6] | [8] | [9]

c1ccc(Nc2cccc3ccccc23)cc1
active: [6] 35.2 µM | [7] 24.8 µM | [8] 47.1 µM | [9] 29.1 µM

CC(C)COC(=O)CC(C(=O)OCC(C)C)S(=O)(=O)O (centres undefined)
inactive: [6] | [7] | [8] | [9]
active: [12] 25 µM

CCCCC(=O)O
inactive: [6] | [7] | [8] | [10]
active: [10] 8.11 µM

CCCCCCCCCCCCc1ccc(O)cc1
active: [6] 2.48 µM | [7] 1.86 µM | [8] 1.14 µM | [9] 0.853 µM
inactive: [12]

CCN1CN(CC)CN(CC)C1
inactive: [6] | [8] | [9]

CCCCCC[C@@H](O)C/C=C\CCCCCCCC(=O)OCC(O)CO (some centres undefined)
active: [2] 15.5 µM
inactive: [6] | [15]

CCCCNS(=O)(=O)c1ccccc1
inactive: [6] | [7] | [8] | [9] | [12]

CCOC(=O)c1ccccc1C
inactive: [6] | [7] | [8] | [9]

CO[Si](C)(C)OC
inactive: [6] | [7] | [8] | [9]

O=C(O)C1CCC(C(=O)O)CC1 (centres undefined)
inactive: [6] | [8] | [9]

CCCC(CC)c1ccccc1 (centres undefined)
inactive: [6] | [7] | [8] | [9] | [2] | [10]

CC(CCC(=O)O)(c1ccc(O)cc1)c1ccc(O)cc1
inactive: [6] | [12]
active: [7] 39.1 µM | [8] 60.1 µM | [9] 31.8 µM

CCCCCC(=O)OCC
inactive: [6] | [7] | [8] | [9]

Nc1ccc(C(=O)O)cc1
inactive: [6] | [7] | [8] | [9] | [18]
